Test [1] has as its target T1, Tyrosine-protein kinase receptor TYRO3 (Homo sapiens) (UniProt Q06418).
T1 sequence (whole entry): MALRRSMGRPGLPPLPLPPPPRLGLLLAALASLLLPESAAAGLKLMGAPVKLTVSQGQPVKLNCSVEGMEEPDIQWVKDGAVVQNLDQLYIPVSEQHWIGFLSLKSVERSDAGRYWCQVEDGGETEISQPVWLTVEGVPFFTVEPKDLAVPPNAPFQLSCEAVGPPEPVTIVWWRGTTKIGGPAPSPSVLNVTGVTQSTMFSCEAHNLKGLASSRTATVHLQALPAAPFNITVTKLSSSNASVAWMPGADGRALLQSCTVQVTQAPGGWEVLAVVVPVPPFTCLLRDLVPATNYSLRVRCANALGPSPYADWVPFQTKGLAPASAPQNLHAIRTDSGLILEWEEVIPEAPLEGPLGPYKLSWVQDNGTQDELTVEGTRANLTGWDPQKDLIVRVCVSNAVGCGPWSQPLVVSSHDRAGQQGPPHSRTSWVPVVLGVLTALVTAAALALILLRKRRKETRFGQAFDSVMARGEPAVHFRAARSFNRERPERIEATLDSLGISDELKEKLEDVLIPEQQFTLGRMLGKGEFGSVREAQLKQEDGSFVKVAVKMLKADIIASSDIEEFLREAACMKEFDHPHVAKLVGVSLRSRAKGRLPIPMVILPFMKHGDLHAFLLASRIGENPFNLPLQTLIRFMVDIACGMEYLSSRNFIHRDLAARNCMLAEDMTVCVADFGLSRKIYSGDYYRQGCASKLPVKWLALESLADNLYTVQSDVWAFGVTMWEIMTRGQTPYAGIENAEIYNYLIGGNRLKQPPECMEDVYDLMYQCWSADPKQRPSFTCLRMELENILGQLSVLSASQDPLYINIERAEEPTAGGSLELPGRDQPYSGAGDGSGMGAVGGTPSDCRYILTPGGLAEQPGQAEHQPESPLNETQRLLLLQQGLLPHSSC
To be noted: at 1 µM.

Test [2] has as its target Tyrosine-protein kinase Yes (Homo sapiens) (UniProt P07947). As to conditions: at 0.1 µM.
The target is the same in test [3]. To be noted: at 1 µM.
For test [4], the target named is T2, Tyrosine-protein kinase ZAP-70 (Homo sapiens) (UniProt P43403).
T2 sequence (whole entry): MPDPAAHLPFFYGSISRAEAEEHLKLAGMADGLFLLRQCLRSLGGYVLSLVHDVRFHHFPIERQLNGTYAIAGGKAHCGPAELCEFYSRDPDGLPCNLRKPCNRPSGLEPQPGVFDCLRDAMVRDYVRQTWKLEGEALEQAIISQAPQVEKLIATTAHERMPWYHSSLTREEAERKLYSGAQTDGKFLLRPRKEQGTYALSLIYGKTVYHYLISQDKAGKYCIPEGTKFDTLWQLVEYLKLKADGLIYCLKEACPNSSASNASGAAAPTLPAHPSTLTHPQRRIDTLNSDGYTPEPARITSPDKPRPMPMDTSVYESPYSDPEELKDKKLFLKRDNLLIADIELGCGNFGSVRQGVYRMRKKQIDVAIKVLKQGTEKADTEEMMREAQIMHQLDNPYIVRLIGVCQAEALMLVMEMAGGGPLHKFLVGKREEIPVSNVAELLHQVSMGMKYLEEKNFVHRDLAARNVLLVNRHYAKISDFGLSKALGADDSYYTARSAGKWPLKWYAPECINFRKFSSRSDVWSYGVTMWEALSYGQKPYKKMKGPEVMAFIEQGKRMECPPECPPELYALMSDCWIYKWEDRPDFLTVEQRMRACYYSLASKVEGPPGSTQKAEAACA
To be noted: at 0.1 µM.

Test [5] concerns the target T2, Tyrosine-protein kinase ZAP-70 (Homo sapiens). To be noted: at 1 µM.
Test [6] addresses Serine/threonine-protein kinase B-raf (Homo sapiens) (UniProt P15056). To be noted: at 0.1 µM.
Test [7] shares this target. To be noted: at 1 µM.
For test [8], the system named is Serine/threonine-protein kinase B-raf (Homo sapiens), P15056 [V600E]. As to conditions: at 0.1 µM.
Serine/threonine-protein kinase B-raf (Homo sapiens), P15056 [V600E], sequence (P15056 whole entry V600E): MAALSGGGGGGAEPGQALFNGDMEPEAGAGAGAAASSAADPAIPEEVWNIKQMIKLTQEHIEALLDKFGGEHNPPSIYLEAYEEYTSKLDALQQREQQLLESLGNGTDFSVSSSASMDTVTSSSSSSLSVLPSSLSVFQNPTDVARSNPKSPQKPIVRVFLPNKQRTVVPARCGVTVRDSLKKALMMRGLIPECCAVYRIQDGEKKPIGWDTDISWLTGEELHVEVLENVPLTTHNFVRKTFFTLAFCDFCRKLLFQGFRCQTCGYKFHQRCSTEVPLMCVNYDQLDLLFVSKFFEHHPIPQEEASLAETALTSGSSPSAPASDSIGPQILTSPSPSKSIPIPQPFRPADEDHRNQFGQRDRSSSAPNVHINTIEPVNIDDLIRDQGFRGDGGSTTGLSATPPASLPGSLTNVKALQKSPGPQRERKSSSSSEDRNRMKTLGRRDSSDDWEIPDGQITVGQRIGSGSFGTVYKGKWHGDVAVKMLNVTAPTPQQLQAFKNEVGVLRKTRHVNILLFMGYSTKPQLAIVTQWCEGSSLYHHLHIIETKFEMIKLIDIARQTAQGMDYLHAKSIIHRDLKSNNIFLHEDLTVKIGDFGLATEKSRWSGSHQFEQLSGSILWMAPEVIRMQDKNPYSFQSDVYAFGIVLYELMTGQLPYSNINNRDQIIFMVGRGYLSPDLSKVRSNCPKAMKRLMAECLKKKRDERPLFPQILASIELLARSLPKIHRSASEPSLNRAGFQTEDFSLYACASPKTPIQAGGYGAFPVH
For test [9] the test system is unchanged. To be noted: at 1 µM.
Test [10] has as its target RAF proto-oncogene serine/threonine-protein kinase (Homo sapiens) (UniProt P04049). To be noted: at 0.1 µM.
For test [11] the target is unchanged. As to conditions: at 1 µM.
Test [12] concerns the target T3, Interleukin-1 receptor-associated kinase 4 (Homo sapiens) (UniProt Q9NWZ3).
T3 sequence (whole entry): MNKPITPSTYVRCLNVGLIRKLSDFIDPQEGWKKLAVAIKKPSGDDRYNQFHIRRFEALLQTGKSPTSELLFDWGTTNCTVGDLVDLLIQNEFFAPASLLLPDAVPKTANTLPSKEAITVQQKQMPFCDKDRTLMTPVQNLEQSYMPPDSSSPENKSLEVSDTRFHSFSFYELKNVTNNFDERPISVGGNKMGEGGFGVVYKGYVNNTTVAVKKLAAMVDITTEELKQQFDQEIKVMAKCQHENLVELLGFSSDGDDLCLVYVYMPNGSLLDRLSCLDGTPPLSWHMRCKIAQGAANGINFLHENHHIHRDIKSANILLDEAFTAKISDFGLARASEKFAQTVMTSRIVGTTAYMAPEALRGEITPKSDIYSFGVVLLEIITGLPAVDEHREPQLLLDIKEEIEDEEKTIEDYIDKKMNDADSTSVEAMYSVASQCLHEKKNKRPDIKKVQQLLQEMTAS
To be noted: at 0.1 µM.

Test [13] addresses T3, Interleukin-1 receptor-associated kinase 4 (Homo sapiens). As to conditions: at 1 µM.
Test [14] concerns the target Leucine-rich repeat serine/threonine-protein kinase 2 (Homo sapiens) (UniProt Q5S007). To be noted: at 0.1 µM.
For test [15] the target is unchanged. As to conditions: at 1 µM.
Test [16] has as its system Leucine-rich repeat serine/threonine-protein kinase 2 (Homo sapiens), Q5S007 [G2019S]. To be noted: at 0.1 µM.
For test [17] the test system is unchanged. To be noted: at 1 µM.

The record followed here is ChEMBL document CHEMBL1961873, “Compounds: GSK PKIS; Assays: Nanosyn kinase panel” (2012).

The inhibition is the drop in the measured response relative to a control, in per cent.

RAF proto-oncogene serine/threonine-protein kinase (Homo sapiens), sequence (P04049 whole entry): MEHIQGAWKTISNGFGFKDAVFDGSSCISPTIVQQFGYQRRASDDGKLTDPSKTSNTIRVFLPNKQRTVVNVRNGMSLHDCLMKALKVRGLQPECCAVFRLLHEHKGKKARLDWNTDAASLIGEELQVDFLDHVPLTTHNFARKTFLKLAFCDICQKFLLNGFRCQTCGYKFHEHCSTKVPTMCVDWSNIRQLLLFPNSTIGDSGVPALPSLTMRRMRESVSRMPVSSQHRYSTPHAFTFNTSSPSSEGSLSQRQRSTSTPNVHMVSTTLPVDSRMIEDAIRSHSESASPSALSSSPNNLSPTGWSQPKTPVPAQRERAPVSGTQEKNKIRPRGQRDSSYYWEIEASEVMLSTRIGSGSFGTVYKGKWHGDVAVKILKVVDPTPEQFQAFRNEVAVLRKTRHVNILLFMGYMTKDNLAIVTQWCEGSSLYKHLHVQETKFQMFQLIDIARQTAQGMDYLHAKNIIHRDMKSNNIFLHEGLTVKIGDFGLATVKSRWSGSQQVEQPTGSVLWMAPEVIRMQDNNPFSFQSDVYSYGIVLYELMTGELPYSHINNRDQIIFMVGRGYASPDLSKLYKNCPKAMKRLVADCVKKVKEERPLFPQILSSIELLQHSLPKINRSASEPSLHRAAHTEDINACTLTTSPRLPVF
Tyrosine-protein kinase Yes (Homo sapiens), sequence (P07947 2-543 limits assumed): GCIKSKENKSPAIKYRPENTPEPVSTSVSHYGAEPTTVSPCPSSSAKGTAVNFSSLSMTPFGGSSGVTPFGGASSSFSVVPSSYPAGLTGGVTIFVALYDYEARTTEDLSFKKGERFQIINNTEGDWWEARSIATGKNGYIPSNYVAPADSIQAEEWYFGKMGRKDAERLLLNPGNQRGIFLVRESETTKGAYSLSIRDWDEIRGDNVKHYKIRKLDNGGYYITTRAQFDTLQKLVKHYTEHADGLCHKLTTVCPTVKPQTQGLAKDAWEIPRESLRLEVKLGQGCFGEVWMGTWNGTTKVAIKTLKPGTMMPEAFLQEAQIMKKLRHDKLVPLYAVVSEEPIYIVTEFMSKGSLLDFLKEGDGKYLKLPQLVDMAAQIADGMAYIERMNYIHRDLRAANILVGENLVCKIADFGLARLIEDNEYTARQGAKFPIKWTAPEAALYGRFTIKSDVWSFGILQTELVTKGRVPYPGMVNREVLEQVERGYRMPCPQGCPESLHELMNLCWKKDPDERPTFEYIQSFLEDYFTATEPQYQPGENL
Serine/threonine-protein kinase B-raf (Homo sapiens), sequence (P15056 whole entry): as the sequence (P15056 whole entry V600E) above, with E600V counted along it
Leucine-rich repeat serine/threonine-protein kinase 2 (Homo sapiens), sequence (Q5S007 whole entry): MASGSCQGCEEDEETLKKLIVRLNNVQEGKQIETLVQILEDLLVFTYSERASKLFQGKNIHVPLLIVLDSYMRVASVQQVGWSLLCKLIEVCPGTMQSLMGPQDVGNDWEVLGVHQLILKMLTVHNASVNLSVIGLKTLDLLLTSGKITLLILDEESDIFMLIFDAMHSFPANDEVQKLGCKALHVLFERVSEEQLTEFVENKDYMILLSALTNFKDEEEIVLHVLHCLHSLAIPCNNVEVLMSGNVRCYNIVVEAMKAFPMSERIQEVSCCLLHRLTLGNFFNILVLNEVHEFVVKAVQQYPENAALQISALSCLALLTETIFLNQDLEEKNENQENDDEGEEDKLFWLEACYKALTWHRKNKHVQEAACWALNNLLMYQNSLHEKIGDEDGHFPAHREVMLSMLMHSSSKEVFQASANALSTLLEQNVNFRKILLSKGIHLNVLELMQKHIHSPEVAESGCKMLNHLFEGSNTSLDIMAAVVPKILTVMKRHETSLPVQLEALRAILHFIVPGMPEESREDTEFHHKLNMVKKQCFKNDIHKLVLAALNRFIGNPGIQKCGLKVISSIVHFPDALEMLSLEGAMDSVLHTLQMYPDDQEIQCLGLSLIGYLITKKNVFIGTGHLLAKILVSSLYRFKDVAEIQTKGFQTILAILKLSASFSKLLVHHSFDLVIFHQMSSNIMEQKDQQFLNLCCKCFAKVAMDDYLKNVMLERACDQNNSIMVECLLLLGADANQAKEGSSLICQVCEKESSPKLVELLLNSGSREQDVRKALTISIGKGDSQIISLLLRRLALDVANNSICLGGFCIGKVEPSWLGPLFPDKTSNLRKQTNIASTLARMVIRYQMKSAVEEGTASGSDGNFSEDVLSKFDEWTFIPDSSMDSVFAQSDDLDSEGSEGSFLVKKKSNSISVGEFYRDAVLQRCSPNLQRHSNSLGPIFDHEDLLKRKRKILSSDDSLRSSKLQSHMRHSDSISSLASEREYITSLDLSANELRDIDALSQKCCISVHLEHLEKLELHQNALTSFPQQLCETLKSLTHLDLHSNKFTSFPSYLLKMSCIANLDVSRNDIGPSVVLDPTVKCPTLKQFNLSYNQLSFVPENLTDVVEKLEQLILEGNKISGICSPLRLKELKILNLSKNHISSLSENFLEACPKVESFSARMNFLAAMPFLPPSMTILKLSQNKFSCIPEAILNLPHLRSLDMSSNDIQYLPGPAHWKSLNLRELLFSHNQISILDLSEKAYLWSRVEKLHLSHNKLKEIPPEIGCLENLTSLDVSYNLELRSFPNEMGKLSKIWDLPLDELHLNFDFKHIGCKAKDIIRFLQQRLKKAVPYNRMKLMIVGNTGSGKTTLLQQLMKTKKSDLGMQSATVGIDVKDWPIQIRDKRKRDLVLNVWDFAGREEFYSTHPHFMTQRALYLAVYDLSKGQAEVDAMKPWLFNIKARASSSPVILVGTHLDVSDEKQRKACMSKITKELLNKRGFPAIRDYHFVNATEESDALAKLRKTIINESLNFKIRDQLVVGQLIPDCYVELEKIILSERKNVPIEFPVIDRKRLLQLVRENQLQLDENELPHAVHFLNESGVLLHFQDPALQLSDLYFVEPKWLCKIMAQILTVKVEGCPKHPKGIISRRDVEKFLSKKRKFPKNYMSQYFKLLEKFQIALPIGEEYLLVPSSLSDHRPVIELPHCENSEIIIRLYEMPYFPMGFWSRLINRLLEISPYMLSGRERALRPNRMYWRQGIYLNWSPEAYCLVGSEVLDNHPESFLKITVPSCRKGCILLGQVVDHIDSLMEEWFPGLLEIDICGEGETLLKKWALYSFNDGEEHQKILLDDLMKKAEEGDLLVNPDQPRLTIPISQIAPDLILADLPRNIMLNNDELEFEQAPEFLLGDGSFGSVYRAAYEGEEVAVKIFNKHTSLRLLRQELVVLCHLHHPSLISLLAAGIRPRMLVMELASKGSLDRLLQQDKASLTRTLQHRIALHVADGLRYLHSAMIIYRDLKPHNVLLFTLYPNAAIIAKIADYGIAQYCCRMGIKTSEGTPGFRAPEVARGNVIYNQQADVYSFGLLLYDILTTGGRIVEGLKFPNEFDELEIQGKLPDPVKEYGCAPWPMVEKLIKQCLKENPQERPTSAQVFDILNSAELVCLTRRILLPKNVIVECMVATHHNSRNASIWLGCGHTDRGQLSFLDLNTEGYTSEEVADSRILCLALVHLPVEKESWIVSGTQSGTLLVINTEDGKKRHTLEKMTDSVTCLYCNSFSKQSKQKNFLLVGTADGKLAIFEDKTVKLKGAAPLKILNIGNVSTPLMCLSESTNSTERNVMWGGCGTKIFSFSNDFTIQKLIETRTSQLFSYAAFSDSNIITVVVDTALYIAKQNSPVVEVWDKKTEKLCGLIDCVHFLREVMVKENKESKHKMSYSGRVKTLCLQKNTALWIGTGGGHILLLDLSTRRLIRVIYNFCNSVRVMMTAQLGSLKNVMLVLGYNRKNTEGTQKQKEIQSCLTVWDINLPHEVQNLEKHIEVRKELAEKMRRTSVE
Leucine-rich repeat serine/threonine-protein kinase 2 (Homo sapiens), Q5S007 [G2019S], sequence (Q5S007 whole entry G2019S): as the sequence (Q5S007 whole entry) above, with G2019S counted along it

Consider `O=C1Nc2ccccc2/C1=C/Nc1ccc(-n2cncn2)cc1`, for which the inhibition was 10.2% in test [1]; 3.29% in [2]; 15.7% in test [3]; 4.53% in [4]; 7.33% in [5]; 6.1% in test [6]. Besides, the inhibition in [7] was 6.87%; in [8] it was 7.05%; in test [9], 6.86%; in test [10], 15.1%; in test [11] it was 5.44%; in test [12], 2.2%. In addition, the inhibition worked out at 2.52% in [13]; 4.2% in test [14]; 9.2% in test [15]; 6.6% in test [16]; 23.9% in [17].
Regarding `O=C(Nc1ccc(Oc2ccc3[nH]c(NC(=O)c4ccccc4)nc3c2)cc1)Nc1cc(C(F)(F)F)ccc1F`, the inhibition in test [1] was 16.8%; in [2] it was 1.01%; in [3] it was 7.23%; in [4], -1.74%; in test [5], 1.65%; in test [6], 4.48%. Further, the inhibition is 33.4% in test [7]; 5.24% in [8]; 42.7% in test [9]; -3.16% in test [10]; 17.9% in [11]; -1.64% in test [12]. Further, the inhibition in test [13] was determined as 2.09%; in test [14], 13%; in test [15], 18.4%; in test [16], 6.22%; in test [17], 36.1%.
`COc1cc(N2CCN(C(C)C)CC2)ccc1Nc1nc(Nc2ccc(F)cc2C(=O)NC[C@@H](O)CO)c2cc[nH]c2n1`: the inhibition is 5.76% in test [1]; 1.99% in [2]; 12.3% in test [3]; -0.52% in test [4]; 5.52% in test [5]; 6.98% in test [6]. Also, the inhibition in test [7] is 5.88%; in [8], 7.48%; in test [9] it was 4.83%; in test [10], -2.46%; in test [11], 2.01%; in [12], 3.02%. In addition, the inhibition in test [13] stood at 2.5%; in test [14] it was 10.5%; in test [15], 14.5%; in test [16], 48.9%; in test [17] it was 55.5%.
Consider `O=C(Nc1n[nH]c2cc(-c3ccccc3)ccc12)C1CC1`, for which the inhibition turned out to be 16.1% in test [1]; 1.86% in test [2]; 5.44% in test [3]; 4.16% in test [4]; 1.7% in [5]; 7.16% in test [6]. In addition, the inhibition in [7] is 6.29%; in test [8], 6.47%; in [9] it was 6.53%; in test [10], -0.71%; in [11], 1.41%; in [12] it was 2.36%. Moreover, the inhibition in test [13] is 2.04%; in test [14] it was 2.57%; in test [15], 6.05%; in [16] it was 3.85%; in test [17], 7.95%.
On to `Fc1ccc(-c2nc3n(c2-c2ccncc2)CCS3)cc1`, for which the inhibition in test [1] is 2.33%; in [2], 3.03%; in test [3] it was 7.29%; in test [4], -2.56%; in test [5], -1.24%; in test [6] it was 5.8%. Moreover, the inhibition in test [7] was 7.17%; in test [8] it was 5.81%; in [9], 5.73%; in [10], 1.81%; in test [11], -0.15%; in test [12] it was 3.38%. The inhibition in test [13] was 2.37%; in [14], -3.58%; in [15], -3.17%; in [16] it was -0.21%; in test [17], -0.63%.
Turning to `COc1cccc(-n2cnc3c(N/N=C/c4ccncc4)ncnc32)c1`, the inhibition in [1] is 4.59%; in test [2], 7.55%; in [3], 36.4%; in [4] it was -2.42%; in test [5], -3.33%; in test [6], -0.31%. In addition, the inhibition in test [7] was -1.09%; in test [8], -0.89%; in [9] it was -0.68%; in test [10], -3.41%; in test [11] it was -4.3%; in [12] it was -2.35%. For the same compound, the inhibition in test [13] is 0.01%; in test [14], -1.76%; in [15], 7.17%; in test [16], 0.11%; in test [17], 18.1%.
On to `CCc1cccc(CC)c1/C=C/c1cncc(C(=O)NC)c1`, for which the inhibition in test [1] was 2.78%; in [2] it was 3.04%; in [3], -1.48%; in [4], 0.45%; in [5], 0.77%; in test [6], 3.23%. In addition, the inhibition was 2.6% in [7]; 2.71% in test [8]; 2.87% in test [9]; 5.4% in test [10]; -1.79% in test [11]; -3.49% in test [12]. Besides, the inhibition stood at 1.51% in test [13]; 3.05% in test [14]; 4.51% in [15]; 2.33% in test [16]; 7.93% in test [17].
For the compound `COc1cc(C)c(N(C)C(=O)CN(C)C)cc1Nc1nc(Nc2cccc(F)c2C(N)=O)c2cc[nH]c2n1`, the inhibition in test [1] is -0.84%; in test [2] it was 0.04%; in test [3], -3.38%; in test [4], -1.25%; in [5], -6.34%; in test [6] it was 1.62%. Also, the inhibition in [7] is 3.95%; in test [8], 2.25%; in [9], 3.53%; in [10] it was -0.36%; in test [11], -0.93%; in [12], -1.54%. The inhibition amounted to 1.55% in [13]; 20.4% in test [14]; 18.8% in [15]; 45.5% in [16]; 57.7% in [17].
For the compound `NC(=O)c1cc(-c2ccncc2)cc(-c2ccccc2)c1N`, the inhibition in test [1] worked out at 3.61%; in test [2], 7.5%; in [3] it was 36%; in test [4], 4.11%; in test [5], 29%; in [6], 8.42%. Further, the inhibition was 8.98% in test [7]; 8.18% in test [8]; 8.65% in test [9]; 1.06% in test [10]; -6.49% in test [11]; 2.85% in test [12]. Moreover, the inhibition in test [13] was 2.52%; in [14], 3.59%; in test [15] it was 8.2%; in test [16] it was 4.3%; in test [17], 12.3%.
With `COc1cccc(/C=N/Nc2ncnc3c2cnn3-c2cccc(OC)c2)c1`, the inhibition in [1] was found to be 4.49%; in test [2] it was 2.39%; in [3], 8.43%; in test [4], 1.23%; in [5], 2.81%; in test [6] it was 4.82%. Further, the inhibition in test [7] is 6.54%; in test [8], 4.25%; in test [9] it was 4.68%; in [10], 1.07%; in [11] it was -1.82%; in test [12], 1.63%. Moreover, the inhibition in [13] was 2.48%; in test [14], -1.62%; in [15], 0.55%; in test [16], 0.17%; in test [17], 5.07%.
